Source: PubChem BioAssay (National Center for Advancing Translational Sciences (NCATS))
Tb PGK inh: blocks T. brucei phosphoglycerate kinase | PGK/GAPDH coupled, Kinase-Glo luminescence, 60 min | Potency, µM (series often up to 57.5 µM), for the others: at the top dose activity change, negative = inhibition, usual class: inhibitors | 0.043% of 380,000 active | AID 602233; also: nearly all actives have a fitted effect of over 60% in size
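Recombinant glycosomal PGK reaction used 1,3-bisphosphoglycerate generated in-well by GAPDH (100nM final) in 100mM TEA pH 7.6, 5mM MgCl2, 0.01% Tween-20. After 60 minutes at room temperature, ATP was read by Kinase-Glo Plus luminescence end-point.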
RECQ1 helicase: inhibitors of human RECQ1 DNA helicase. AID 2549. RECQ1 DNA unwinding, red fluorescence kinetic read. P46063. 0.54% of 240,000 active. Potency, µM (titrated, usually from 57.3 µM), for inactives: top-dose activity, negative = inhibition, hits mostly inhibitors;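 also: plate controls were vehicle for no effect and no enzyme for full effect; nearly all actives have a fitted effect of over 30% in size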
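RECQ1T1 50 nM; forked duplex (20 bp + 30-nt ss tails) 200 nM, ATP 2 mM final; pH 8.0, 2 mM MgCl2, 2.5 ug/ml poly(dI-dC); 15 min compound preincubation; discontinuous kinetic read over 2 h at RT.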
GLS inh: blocks human kidney-isoform glutaminase activity | 0.21% of 410,000 active | GLS enzymatic activity, qHTS titration | O94925 | AID 624170 | Potency, µM (series often up to 45.5 µM), for the others: at the top dose activity change, negative = inhibition, most hits filed as inhibitors
Target sequence (O94925 whole entry, looked up, canonical isoform): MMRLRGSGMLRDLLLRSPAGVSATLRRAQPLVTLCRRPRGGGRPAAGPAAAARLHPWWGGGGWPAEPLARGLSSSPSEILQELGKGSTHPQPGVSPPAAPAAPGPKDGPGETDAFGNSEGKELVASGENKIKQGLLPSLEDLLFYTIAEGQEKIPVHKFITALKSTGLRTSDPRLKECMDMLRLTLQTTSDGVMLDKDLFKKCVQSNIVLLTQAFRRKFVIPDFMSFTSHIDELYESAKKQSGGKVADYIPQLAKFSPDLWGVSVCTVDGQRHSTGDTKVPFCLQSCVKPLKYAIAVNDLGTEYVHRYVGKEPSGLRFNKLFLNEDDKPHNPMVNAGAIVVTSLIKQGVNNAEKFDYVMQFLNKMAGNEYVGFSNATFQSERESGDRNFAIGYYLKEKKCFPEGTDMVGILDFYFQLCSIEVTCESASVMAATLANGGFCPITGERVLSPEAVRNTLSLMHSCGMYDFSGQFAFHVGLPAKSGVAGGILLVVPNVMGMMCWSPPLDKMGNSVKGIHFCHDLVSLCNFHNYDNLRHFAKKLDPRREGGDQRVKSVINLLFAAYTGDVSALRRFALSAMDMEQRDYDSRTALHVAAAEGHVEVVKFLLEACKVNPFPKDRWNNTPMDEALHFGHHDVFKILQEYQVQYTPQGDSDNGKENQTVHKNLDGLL
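Enzyme dispensed in phosphate buffer (45 mM, pH 8.2, 0.02% Tween-20), compounds pinned in, then 1 mM L-glutamine solution and the glutamate oxidase–HRP–Amplex Red mix added; fluorescence read immediately and again after 30 min at room temperature.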
APE1 inh: blocks human APE1 abasic DNA cleavage | Potency, µM (highest dose often 65.8 µM), inactives show at the top dose activity change, negative = inhibition, usual class: inhibitors | AID 2517 | recombinant APE1, TAMRA/BHQ-2 abasic DNA cleavage fluorescence | 0.35% of 350,000 active | P27695;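 also: plate controls were vehicle for no effect and reference inhibitor for full effect; nearly all actives have a fitted effect of over 55% in size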
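Endonuclease cleavage of a quenched abasic-site DNA duplex (50 nM) by APE1 (0.75 nM) was tracked by TAMRA dequenching. Compounds were preincubated with enzyme 15 min at room temperature; data normalized to buffer-only and DMSO wells plus NSC13755 control.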
FEN1 inhibitor: inhibitors of human flap endonuclease 1; Potency, µM (highest dose often 114 µM), for the others: top-dose activity change, negative = inhibition, hits mostly inhibitors; Recombinant FEN1 flap cleavage, fluorescence, 15 min; P39748; 0.35% of 390,000 active; AID 588795; also: nearly all actives have a fitted effect of over 65% in size
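Reaction started by adding substrate (50 nM final) to 10 nM enzyme after 15 min room-temperature compound preincubation. Reads at 0 and 15 min, with data normalized and fitted to a four-parameter Hill equation.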
BLM helicase inh: inhibitors of human Bloom syndrome helicase BLM; Potency, µM (titrated, usually from 56.1 µM), for inactives: at the highest dose activity change, negative = inhibition, most hits filed as inhibitors; recombinant BLM DNA unwinding, fluorescence dequenching; 0.2% of 350,000 active; P54132; AID 2528;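 also: plate controls were vehicle for no effect and no enzyme for full effect; nearly all actives have a fitted effect of over 35% in size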
* hit, by the source's call; i = inactive; ? = inconclusive; . = not tested or not shown; ! = a repeat was not active; [ ] = another dose, or the depositor's remark. This is a sample that favours compounds with a hit; in the whole collection about 0.86% have one here. Calls follow the shape of the dose curve; as a rule, active = well fitted curve in the direction sought with a large enough effect; inconclusive = small, poorly fitted or top-dose-only effect, or another doubt; inactive = no such curve, though single readings can be large; an effect the other way counts as inactive or inconclusive. Unless noted, % is scaled to controls: 0 for no effect and ±100 for the full control effect; potency is read from the fitted curve at half-maximal effect.

SMILES | Tb PGK inh | RECQ1 helicase | GLS inh | APE1 inh | FEN1 inhibitor | BLM helicase inh
CC(/C=C/c1ccco1)=N\NC(=O)c1cc(C)[nH]n1 | i | 32µM* | 8% | -6% | -15% | -24%
C[C@@H]1CC[C@]2(C(=O)O[C@@H]3O[C@H](CO)[C@@H](O)[C@H](O)[C@H]3O)CC[C@]3(C)C(=CCC4[C@@]5(C)C[C@@H](O)[C@H](O)[C@@](C)(C(=O)O[C@@H]6[C@H](O)C[C@@]7(C)C(CC[C@]8(C)C7CC=C7[C@H]9[C@](C(=O)O[C@@H]%10O[C@H](CO)[C@@H](O)[C@H](O)[C@H]%10O)(CC[C@@H](C)[C@@]9(C)O)CC[C@]78C)[C@@]6(CO)C(=O)O)C5CC[C@]43C)[C@@H]2[C@]1(C)O (stereo partly specified) | 6% | . | 7.1µM* | -15% | 9% | .
CN(C)c1ccc(/C=C/c2ccnc3c(N)cccc23)cc1 | . | . | . | . | 3% | .
C[N+]1(C)CCN(C[C@@](O)(c2ccccc2)C2CCCCC2)CC1 | . | . | -2% | . | . | .
O=[N+]([O-])c1c(Nc2cccc(O)c2)cc(Cl)c2nonc12 | -10% | . | 2% | 16% | 50µM* | -11%
COc1ccc2sc3cccc(NCCN(C)C)c3c(=O)c2c1 | . | . | 51% | . | . | .
COC(=O)[C@@H]1[C@H]2SC(C)(C)[C@H](C(=O)OC)N2C(=O)N1Cc1cc2ccccc2n1S(=O)(=O)c1ccccc1 | . | . | . | . | -22% | .
NC(=O)C(=O)N/N=C/c1c2ccccc2cc2ccccc12 | 2% | . | 9% | -2% | 25µM* | 2%
COC(=O)C1=C(C)NC(COC(N)=O)=C(C(=O)OC(C)C)C1c1cccc(Cl)c1Cl (stereo unspecified) | . | . | -3% | . | . | .
Oc1cccc(/C=N/N=C/c2cccc(O)c2O)c1O | -20% | . | 3.5µM* | -32% | -19% | -3%
NS(=O)(=O)c1ccc(-c2ccc(/C=C3\NC(=S)NC3=O)o2)cc1 | -9% | . | -8% | -15% | 50µM* | -6%
CCC(=O)Nc1ccc2nc3c(=O)[nH]c(=S)[nH]c3nc2c1 | -17% | . | ? | -38% | 50µM* | -28%
Cc1ccccc1C(=O)Nc1ccc2c(C#N)c3nc4ccccc4nc3n2c1 | -10% | 32µM* | 1% | ? | ? | ?
COc1ccc(CCNc2nc(-c3ccc(F)cc3)c(CC(=O)O)s2)cc1OC | -8% | . | 11µM* | 49%[12.4 µM] | 0% | -3%
O=C(N/N=C/c1ccc(OCc2ccccc2)cc1)c1ccncc1 | . | i | -9% | 3% | -4% | -3%
COc1cc(/C=C2\SC(=O)N(c3cccc(Cl)c3)C2=O)cc([N+](=O)[O-])c1O | ? | i | ? | 2% | 89µM* | -9%
c1ccc2c(c1)Nc1ccncc1S2 | -3% | -4% | 10µM* | ? | -7% | -1%
OCC[N+]1(CCc2ccccc2)CCOCC1 | . | . | . | . | 10% | .
Cc1ccc(NC(=O)Cn2c(O)c(N=NC(=O)c3cc4ccccc4cc3O)c3ccccc32)cc1 | i | -19% | 10% | ? | -2% | -20%
O=C(O)c1ccc2c(c1)ncn2-c1ccc(F)c(F)c1 | 3% | . | -11% | . | 14% | 0%
Cc1cc(N=Nc2ccc(C)c(N=Nc3cc(C)c(N)cc3N)c2)c(N)cc1N | 1% | -9% | 6% | 5% | 22µM* | ?
O=C(O)c1cc(-c2ccco2)nn1-c1ccc(Cl)cc1 | ? | 22µM* | 141% | ? | 25µM* | 53%
O=C(NCc1ccc2c(c1)OCO2)c1cccc2c1C(=O)N(C1CCCCC1)C2 | 3% | 4% | 10% | -1% | -15% | 4%
COc1ccccc1Cn1c(=S)[nH]c2ccccc2c1=O | -3% | . | 20µM* | 61% | 5% | -3%
O=C(CSc1nnc2ccccn12)NC(=O)c1ccccc1Cl | -20% | . | 5% | 13µM* | 18% | .
SMILES | Tb PGK inh | RECQ1 helicase | GLS inh | APE1 inh | FEN1 inhibitor | BLM helicase inh
O=C(O)c1ccc2c(ccc3nn(-c4ccc(/C=C/c5ccc(-n6nc7ccc8cc(C(=O)O)ccc8c7n6)cc5[S+](=O)([O-])[O-])c([S+](=O)([O-])[O-])c4)nc32)c1 | . | . | . | . | 3.2µM* | .
COc1ccc(-c2ccc3c(=O)cc(-c4ccsc4)oc3c2)cn1 | -10% | . | -19% | -28% | 50µM* | .
Cc1cc2ccccc2c[n+]1CC(=O)c1ccc(F)cc1 | . | . | . | . | -3% | .
CC1=C(O)C(=O)C(C2=C(O)C(=O)C(C)=C(O)C2=O)=C(O)C1=O | ? | . | ? | . | 11% | .
c1coc(-c2nc3cc4ccccc4cc3nc2-c2ccco2)c1 | . | . | . | . | 5.6µM* | .
CN(C)c1ccc(/C=C/c2ccnc3ccccc23)c(N)c1 | . | . | . | . | 8% | .
O=Cc1ccc(OC2C=CC(c3ccccc3)OC2CO)cc1 (stereo unspecified) | . | i[11.5 µM] | . | 16%[12.4 µM] | . | -1%[12.4 µM]
CCCn1c(N)c(C(=O)CSc2nnc(-c3c[nH]c4ccccc34)n2C2CC2)c(=O)[nH]c1=O | 1% | . | -4% | 5% | 7% | .
CO/N=C(/C(=O)N[C@@H]1C(=O)N2C(C(=O)O)=CCS[C@H]12)c1csc(N)n1 | . | . | ? | . | . | -6%
Cc1csc2nc(COC(=O)c3cccc(NC(=O)c4cccc(Cl)c4)c3)cc(=O)n12 | 9% | . | -2% | . | -2% | ?
CCOC(=O)C1=C(C)N=c2s/c(=C/c3ccc(OCC(=O)O)cc3)c(=O)n2C1c1ccc(OC)cc1OC (stereo unspecified) | ? | . | 8% | ? | ? | ?
O=C(Nc1ccc2nc(-c3ccco3)c(-c3ccco3)nc2c1)N1CCCC1 | . | . | . | . | 11µM* | .
O=C(NNc1ccc(-c2csnn2)cc1)c1cc(Cl)cc(Cl)c1 | 0% | -7% | ? | ? | -6% | -5%
C#CCOCCOCCOCCNc1nc(N2CCN(C(=O)CCCCCCCCCCNC(=O)[C@H](CCC(=O)O)n3cc(CCCCCN)nn3)CC2)nc(N2CCN(C(=O)CCCCCCCCCCNC(=O)[C@@H]([C@H](C)O)n3cc(C)nn3)CC2)n1 | i | . | 3% | -3% | -22% | .
CCNc1nc(NCC)n2c(SCC(=O)Nc3ccccc3Cl)nnc2n1 | -8% | . | 2% | -12% | 0% | .
Cc1cccc(Nc2nc(N)c([N+](=O)[O-])c(NCc3ccccc3)n2)c1 | -3% | -28% | 0% | -7% | -18% | ?
N#Cc1ccc(NC(=O)COCc2cc(-c3ccco3)on2)cc1 | -10% | . | -10% | . | 11% | -4%
O=C1NN(c2ccccc2)C(=O)/C1=C/c1ccc(Sc2cccc3ccccc23)o1 | -15% | 20µM* | -23% | -2% | ? | ?
Cc1ccc(CNC(=O)c2sc3nc(-c4ccccc4)cn3c2C)cc1 | -2% | . | -10% | . | 89µM* | 0%
Cn1c(SCC(=O)NCC2CCCO2)nc2scc(-c3ccccc3)c2c1=O (stereo unspecified) | -1% | . | -2% | 24% | -4% | .
CCc1nnc(NC(=O)CSc2sc3c(O)cc(=O)[nH]c3c2C#N)s1 | ? | . | ? | 11%[12.4 µM] | 4.5µM* | 18µM*
